Active and inactive are the calls of the source.

The text below walks through data of PubChem BioAssay.

Test [1] deals with Plasmodium falciparum Sir2 (PF13_0152, Sir2A). Kind of test: pfSir2 binders on small-molecule microarrays, primary screen, biochemical, small-molecule microarray, 635 nm fluorescence (AID 1098).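 Further: score merges spot fluorescence intensity with its signal-to-noise ratio.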 Particulars: small-molecule microarray binding, fluorescence 635 nm; higher = more signal.
Test [2] can be described thus: small-molecule microarray binders of probe aDKK1, primary screen, biochemical, biotinylated probe, 635/667 nm fluorescence (AID 1099).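 Further: score merges 667nm spot fluorescence with signal to noise across triplicate slides.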 Particulars: higher = more signal.
Test [3] is described as follows: small-molecule microarray binders of probe aCHRDL2, primary screen, biochemical, biotinylated probe, 635/667 nm fluorescence (AID 1100). Particulars: higher = more signal.
The nature of test [4]: splicing luciferase reporter signal modulators, primary screen, spliceosome inhibition project, cell-based, HEK293, splice +/- reporter (AID 1101).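 Further: HEK293 cells carrying a splicing-competent luciferase reporter gene; test concentration not given here.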 Particulars: luminescence, 24 h, higher = more signal, called active from +8 up or from −8 down. On the technique in general: In a reporter assay the amount or activity of a reporter protein is the signal.
Test [5] has as its target Fibroblast growth factor 10 (Homo sapiens) (UniProt O15520). Kind of test: FGF10 binders on small-molecule microarrays, primary screen, biochemical, small-molecule microarray, 635 nm fluorescence (AID 1102). As to conditions: FGF10 binding, fluorescence 635 nm, higher = more signal.
Test [6] deals with glycogen synthase kinase-3 (GSK3A per assay name; protocol says GSK3B). Briefly: GSK3 binders on small-molecule microarrays, primary screen, biochemical, small-molecule microarray, 635 nm fluorescence, GSK3A (AID 1103). Further: the record names both GSK3A and GSK3B. As to conditions: small-molecule microarray binding, fluorescence 635 nm; higher = more signal.
The target of test [7] is Epidermal growth factor receptor (Homo sapiens) (UniProt P00533). Briefly: EGFR binders on small-molecule microarrays, primary screen, biochemical, small-molecule microarray, 635 nm fluorescence (AID 1104).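 Further: score merges 667 nm emission intensity with spot signal to noise over triplicate slides.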 Particulars: EGFR binding, higher = more signal.
Sequence of Epidermal growth factor receptor (Homo sapiens) (P00533 whole entry, looked up): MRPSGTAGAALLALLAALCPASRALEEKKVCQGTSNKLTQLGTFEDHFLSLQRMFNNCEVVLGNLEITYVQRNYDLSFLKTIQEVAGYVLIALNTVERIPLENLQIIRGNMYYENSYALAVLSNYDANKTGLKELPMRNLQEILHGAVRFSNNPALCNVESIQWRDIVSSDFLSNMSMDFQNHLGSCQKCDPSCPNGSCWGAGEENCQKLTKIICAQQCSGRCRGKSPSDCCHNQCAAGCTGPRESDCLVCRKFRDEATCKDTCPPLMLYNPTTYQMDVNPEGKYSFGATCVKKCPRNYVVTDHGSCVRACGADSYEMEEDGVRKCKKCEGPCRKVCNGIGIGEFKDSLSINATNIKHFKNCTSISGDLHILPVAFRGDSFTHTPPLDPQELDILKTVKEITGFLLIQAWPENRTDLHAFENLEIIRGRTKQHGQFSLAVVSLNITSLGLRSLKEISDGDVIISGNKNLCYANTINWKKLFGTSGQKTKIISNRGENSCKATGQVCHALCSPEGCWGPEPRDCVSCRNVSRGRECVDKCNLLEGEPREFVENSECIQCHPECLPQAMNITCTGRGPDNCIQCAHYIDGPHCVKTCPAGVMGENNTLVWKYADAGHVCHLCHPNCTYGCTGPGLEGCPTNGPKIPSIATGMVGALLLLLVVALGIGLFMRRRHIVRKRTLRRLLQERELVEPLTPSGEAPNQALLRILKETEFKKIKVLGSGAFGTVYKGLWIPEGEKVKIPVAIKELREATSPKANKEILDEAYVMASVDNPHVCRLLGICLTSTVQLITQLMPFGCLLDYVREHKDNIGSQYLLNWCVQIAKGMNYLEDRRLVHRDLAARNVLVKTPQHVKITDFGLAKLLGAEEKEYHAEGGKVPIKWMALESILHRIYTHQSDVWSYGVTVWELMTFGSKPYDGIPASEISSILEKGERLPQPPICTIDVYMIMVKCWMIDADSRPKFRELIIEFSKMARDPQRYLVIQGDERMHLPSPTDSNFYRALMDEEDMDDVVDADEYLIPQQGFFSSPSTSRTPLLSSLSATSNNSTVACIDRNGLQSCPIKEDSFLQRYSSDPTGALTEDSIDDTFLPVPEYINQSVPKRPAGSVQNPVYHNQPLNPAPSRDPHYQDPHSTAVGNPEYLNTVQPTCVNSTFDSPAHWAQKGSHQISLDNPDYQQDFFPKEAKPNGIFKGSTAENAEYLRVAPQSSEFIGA
Test [8] deals with Follistatin-related protein 3 (Homo sapiens) (UniProt O95633). Briefly: FSTL3 binders on small-molecule microarrays, primary screen, biochemical, small-molecule microarray, 635 nm fluorescence (AID 1105).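 Further: score merges emission near 667 nm and signal to noise per printed spot across three slides.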 As to conditions: FSTL3 binding, higher = more signal.
Sequence of Follistatin-related protein 3 (Homo sapiens) (O95633 whole entry, looked up): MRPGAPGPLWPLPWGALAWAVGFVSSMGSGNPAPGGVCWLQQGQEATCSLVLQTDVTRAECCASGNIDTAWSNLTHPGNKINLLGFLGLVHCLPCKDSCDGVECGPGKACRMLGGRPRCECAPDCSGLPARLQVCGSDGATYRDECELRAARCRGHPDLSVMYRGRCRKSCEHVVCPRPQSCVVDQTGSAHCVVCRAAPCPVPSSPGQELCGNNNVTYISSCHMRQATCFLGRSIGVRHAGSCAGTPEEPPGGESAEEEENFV
The target of test [9] is Dickkopf-related protein 1 (Homo sapiens) (UniProt O94907). Briefly: DKK1 binders on small-molecule microarrays, primary screen, biochemical, small-molecule microarray, 635 nm fluorescence scan (AID 1106).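 Further: score merges emission near 667 nm with signal to noise over three replicate slides.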 Particulars: DKK1 binding, higher = more signal.
Sequence of Dickkopf-related protein 1 (Homo sapiens) (O94907 whole entry, looked up): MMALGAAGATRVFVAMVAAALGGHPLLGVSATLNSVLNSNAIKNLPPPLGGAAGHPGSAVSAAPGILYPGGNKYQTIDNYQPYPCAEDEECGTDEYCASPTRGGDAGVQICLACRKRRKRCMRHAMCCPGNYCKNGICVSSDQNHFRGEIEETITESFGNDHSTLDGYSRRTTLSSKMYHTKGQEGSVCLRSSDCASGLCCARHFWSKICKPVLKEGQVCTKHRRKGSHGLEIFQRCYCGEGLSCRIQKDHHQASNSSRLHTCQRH
The subject of test [10] is Inhibin beta A chain (activin A). Kind of test: INHBA (activin A) binders on microarrays, primary screen, biochemical, small-molecule microarray, 635 nm fluorescence scan (AID 1107).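 Further: mouse activin A protein probed at 4.33 µg/mL on printed slides; score merges bound-protein fluorescence near 667 nm with spot signal-to-noise.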 As to conditions: small-molecule microarray binding, higher = more signal.
Test [11] concerns Human papillomavirus type 1a protein E7 (residues 44-93). Kind of test: HPV1a E7 fragment binders on microarrays, primary screen, biochemical, small-molecule microarray, residues 44-93, 635 nm fluorescence (AID 1108).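 Further: E7 fragment applied at 1 µg/mL in TBST for 1 h at 4 C; score combines spot fluorescence with its signal to noise ratio.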 As to conditions: small-molecule microarray binding, fluorescence 635 nm; higher = more signal.
The nature of test [12]: modulators of HCV replicon luciferase signal, primary screen, HCV replication inhibitor project, Huh7 cells, luciferase reporter (AID 1109).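 Further: huh7 hepatoma cells harbouring a luciferase neomycin HCV replicon reporter; luciferase luminescence as measure of HCV replicon replication; test concentration not given here.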 Particulars: 48 h, higher = more signal.
Test [13] concerns the target Left-right determination factor 2 (Homo sapiens) (UniProt O00292). Kind of test: LEFTY2 binders on small-molecule microarrays, primary screen, biochemical, small-molecule microarray, 635 nm fluorescence scan (AID 1110). Particulars: LEFTY2 binding, higher = more signal.
Test [14] addresses Calmodulin-1 (Homo sapiens) (UniProt P0DP23). Briefly: CALM1 binders on microarrays, EGTA buffer, profiling panel, biochemical, small-molecule microarray, Cy5-labelled CALM1 (AID 1111).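 Further: labelled calmodulin applied in Tris saline Tween buffer holding calcium plus EGTA and DTT.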 As to conditions: Cy5-CALM1 binding fluorescence, higher = more signal.
Test [15] shares this target. Briefly: calcium-bound CALM1 binders on microarrays, profiling panel, artefact control for SMM control-protein annotation, biochemical, small-molecule microarray, Cy5-labelled CALM1, plus calcium (AID 1112).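 Further: score merges spot fluorescence with signal to noise from triplicate slides.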 As to conditions: Cy5-CALM1 binding fluorescence, higher = more signal.
The nature of test [16]: small-molecule microarray binders of probe aWnt5a, primary screen, biochemical, biotinylated probe, 635/667 nm fluorescence (AID 1113).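 Further: score merges 667 nm fluorescence intensity with signal-to-noise per printed feature.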 As to conditions: higher = more signal.
Test [17] can be described thus: small-molecule microarray binders of probe aShh, primary screen, biochemical, biotinylated probe, 635/667 nm fluorescence (AID 1114).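 Further: probe is biotin-labelled aShh protein from a stem cell growth factor screen; measures binding of labelled protein to compounds printed on the slide; score merges feature fluorescence at 667 nm with signal-to-noise.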 Particulars: higher = more signal.
Test [18] can be described thus: small-molecule microarray binders of probe aNog, primary screen, biochemical, biotinylated probe, 635/667 nm fluorescence (AID 1115).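 Further: probe is biotinylated aNog protein used at 0.15 µg/mL for 1 h at 4 C; z-score combines 667 nm fluorescence of each spot with its signal to noise.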 As to conditions: higher = more signal.
Test [19] deals with Torsin-1A-interacting protein 1 (Homo sapiens) (UniProt Q5JTV8). Kind of test: LAP1 binders from COS7 cell lysate, primary screen, small-molecule microarray, 635/667 nm fluorescence (AID 1116). As to conditions: COS7-hLAP1 lysate binding, 635 nm fluorescence, higher = more signal.
Sequence of Torsin-1A-interacting protein 1 (Homo sapiens) (Q5JTV8 whole entry, looked up): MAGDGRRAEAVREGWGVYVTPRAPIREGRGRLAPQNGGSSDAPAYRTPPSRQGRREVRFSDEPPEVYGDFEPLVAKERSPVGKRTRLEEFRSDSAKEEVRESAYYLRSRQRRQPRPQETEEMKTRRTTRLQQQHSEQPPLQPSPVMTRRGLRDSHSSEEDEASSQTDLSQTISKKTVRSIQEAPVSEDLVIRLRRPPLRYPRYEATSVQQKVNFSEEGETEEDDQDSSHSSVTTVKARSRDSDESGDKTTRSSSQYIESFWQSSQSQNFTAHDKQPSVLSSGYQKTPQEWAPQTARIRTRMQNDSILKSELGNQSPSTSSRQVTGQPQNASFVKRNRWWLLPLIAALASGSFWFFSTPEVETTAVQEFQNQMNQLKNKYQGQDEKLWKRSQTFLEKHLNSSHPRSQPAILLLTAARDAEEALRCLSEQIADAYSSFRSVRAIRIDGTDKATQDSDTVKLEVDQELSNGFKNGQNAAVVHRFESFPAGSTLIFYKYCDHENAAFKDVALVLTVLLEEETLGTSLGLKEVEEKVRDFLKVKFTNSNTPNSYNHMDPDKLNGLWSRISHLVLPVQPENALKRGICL
The target of test [20] is Alpha-bungarotoxin (Bungarus multicinctus) (UniProt P60615). Briefly: alpha-bungarotoxin binders on microarray, profiling panel, artefact control for SMM control protein annotation, biochemical, small-molecule microarray, Alexa647 label, 635/667 nm fluorescence (AID 1117). As to conditions: alpha-BTX-A647 binding fluorescence, higher = more signal.
Sequence of Alpha-bungarotoxin (Bungarus multicinctus) (P60615 whole entry, looked up): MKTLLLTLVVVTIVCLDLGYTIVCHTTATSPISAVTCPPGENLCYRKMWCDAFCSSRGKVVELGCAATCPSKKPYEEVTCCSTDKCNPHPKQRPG

Sequence of Fibroblast growth factor 10 (Homo sapiens) (O15520 whole entry, looked up): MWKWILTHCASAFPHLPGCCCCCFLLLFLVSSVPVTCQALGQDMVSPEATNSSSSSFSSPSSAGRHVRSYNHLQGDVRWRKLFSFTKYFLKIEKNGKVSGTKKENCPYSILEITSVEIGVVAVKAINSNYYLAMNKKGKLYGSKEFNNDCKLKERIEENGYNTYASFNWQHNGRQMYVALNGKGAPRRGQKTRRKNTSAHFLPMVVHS
Sequence of Left-right determination factor 2 (Homo sapiens) (O00292 whole entry, looked up): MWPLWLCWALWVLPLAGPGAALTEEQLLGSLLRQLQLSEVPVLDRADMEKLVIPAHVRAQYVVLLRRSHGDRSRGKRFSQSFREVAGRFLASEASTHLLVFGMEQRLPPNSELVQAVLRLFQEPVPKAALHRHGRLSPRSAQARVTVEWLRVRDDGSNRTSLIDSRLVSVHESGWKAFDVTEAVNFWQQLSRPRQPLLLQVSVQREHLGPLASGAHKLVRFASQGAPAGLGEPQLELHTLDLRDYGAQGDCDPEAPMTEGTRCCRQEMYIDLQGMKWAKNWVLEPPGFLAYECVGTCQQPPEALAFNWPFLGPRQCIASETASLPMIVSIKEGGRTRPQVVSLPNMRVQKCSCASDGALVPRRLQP

Consider `CCOC(=O)C[C@H]1[C@H](OC(=O)c2ccccc2-c2ccccc2)[C@@H](NC(=O)C2CCCCC2)c2cc(OCCCO)ccc2N1C(=O)c1ccc2ccccc2n1`, for which the composite z-score is 0.486 in test [1]; -0.0483 in test [2]; -0.334 in [3]; 0.679 in test [5]; 0.452 in test [6]; 0.27 in test [7]. In addition, the composite z-score in test [8] is 0.845; in test [9], 0.483; in test [10] it was -0.286; in [11], 1.31; in [13], 0.358; in [14], 0.236. Also, the composite z-score in test [15] was -0.24; in test [16], -0.0087; in test [17], 0.0611; in test [18] it was 0.0707; in test [19] it was -0.0006; in test [20], 0.026. Also, the z-score in test [4] is 0.0681 (inactive); in test [12], -1.71.
Consider `COC(=O)[C@H](Cc1ccc(O)cc1)N[C@@H](/C=C/C1CC1)[C@H](O)Cc1ccccc1`, for which the composite z-score was -0.61 in test [1]; -0.29 in test [2]; -0.33 in test [3]; 0.357 in [5]; -0.444 in test [6]; -0.074 in [7]. Further, the composite z-score in test [8] is -0.119; in test [9] it was 0.14; in [10], -0.322; in [11], -0.367; in test [13], -0.0158; in [14], -0.851. Moreover, the composite z-score in test [15] is -0.929; in test [16], -0.15; in test [17] it was -0.214; in test [18], -0.321; in test [19], 0.108; in [20] it was -0.22. Moreover, the values for the z-score in test [4] and in test [12] were 1.29 (inactive) and -1.06, respectively.
Consider `CN1C(=O)[C@@H]2[C@@H](CC(COc3ccccc3)=C3[C@@H](CCc4ccccc4)OB(O)C[C@@H]32)C1=O`, for which the composite z-score was 1.11 in test [1]; -0.003 in test [2]; 0.0414 in test [3]; 0.311 in test [5]; -0.557 in test [6]; -0.133 in test [7]. For the same molecule, the composite z-score was 0.128 in [8]; 0.109 in test [9]; 0.515 in [10]; -0.0599 in test [11]; -0.194 in test [13]; 0.0212 in test [14]. The composite z-score in [15] is 0.662; in test [16], -0.156; in test [17] it was 0.691; in test [18], -0.0172; in [19], 0.0197; in [20], 1.4. In addition, the z-score in test [4] is 0.341 (inactive); in test [12], -0.595.
On to `COc1cc(C(O)C2C=CC3C(=O)N(c4ccccc4)C(=O)C3N2Nc2ccccc2)cc(OC)c1OC` (stereo not given), for which the composite z-score in test [1] is 1.27; in test [2], 1.03; in [3], 1.13; in test [5], 1.25; in test [6], 1.31; in test [7], -0.304. Also, the composite z-score in [8] is 1.07; in test [9], -0.586; in test [10], 0.484; in test [11], 1.46; in test [13], -0.0844; in test [14], 1.84. Further, the composite z-score turned out to be 0.613 in test [15]; 0.0472 in test [16]; 0.551 in test [17]; 1.66 in [18]; 1.6 in test [19]; 1.9 in test [20]. The z-score is 1.28 (inactive) in test [4] and -0.63 in test [12].
For the molecule `C=C(CCCC)/C(=C/C[C@H](OC(=O)c1ccncc1)c1cccc(OCCO)c1)c1cnc2ccccc2c1`, the composite z-score in [1] is 1.15; in [2], -0.138; in [3] it was -0.303; in test [5], 0.853; in [6], 0.783; in test [7] it was 0.463. Also, the composite z-score in test [8] is 1.28; in test [9], 0.483; in [10], 1.6; in [11], 1.39; in test [13], 0.354; in test [14], 0.0734. Further, the composite z-score in test [15] was -0.731; in [16] it was -0.0459; in test [17], -0.0035; in test [18], -0.0496; in test [19] it was -0.064; in test [20], 0.551. In addition, the results for the z-score in [4] and in test [12] were 0.223 (inactive) and -2.46, respectively.
`C[C@@H]1ON(c2ccccc2)[C@H](c2ccccc2)[C@H]1C(=O)O`: the composite z-score is -0.344 in test [1]; -0.158 in test [2]; -0.269 in [3]; 0.777 in test [5]; 0.362 in [6]; -0.436 in test [7]. The composite z-score in test [8] was -0.213; in test [9], 0.796; in [10] it was -0.367; in [11], -0.429; in test [13], 0.25; in test [14], 0.0717. Further, the composite z-score in test [15] is -0.124; in test [16], 0.0377; in [17] it was -0.2; in test [18], 0.618; in test [19], 0.109; in test [20], 0.167. The results for the z-score in test [4] and in test [12] were 0.221 (inactive) and 0.387, respectively.
